This is a sample that favours compounds with a hit; in the whole collection about 11% have one here.
hNpr1 antagonist: human Npr1 receptor antagonism. P16066. HEK293 hNpr1 GloSensor cGMP, ANP-stimulated luminescence. Potency, µM (top dose mostly 46.3 µM), inactives show top-dose activity change, negative = inhibition, actives largely listed as inhibitors. 76,000 compounds, 1.6% hits. AID 1347048; calls by dose curve; further: on the % scale 0 is the no-effect control and ±100 the full control effect; nearly all actives have a fitted effect of over 60% in size
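Compound pre-incubated 30 min at room temperature on GloSensor-loaded HEK293 cells stably carrying hNpr1 and the pGS-40F cGMP biosensor. Stimulation uses hNppA at 0.1 nM final; luminescence is taken at baseline and 20 min post-agonist.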
3T3 cytotox: cytotoxic compounds in NIH 3T3 cells | NIH 3T3 viability, CellTiter-Glo ATP luminescence, 48-72 h | Potency, µM (highest dose often 96.7 µM), for inactives: at the top dose activity change, negative = cytotoxicity, hits mostly inhibitors | 94,000 compounds, 4.3% hits; further: on the % scale 0 is the no-effect control and ±100 the full control effect; nearly all actives have a fitted effect of over 55% in size
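Cytotoxicity was measured by CellTiter-Glo ATP luminescence after 48 or 72 h compound exposure at 37 °C. Mouse NIH 3T3 fibroblasts were seeded at 400 cells/well and dosed by 23 nL pin transfer.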
HEK293 tox: kills HEK 293 cells | HEK 293 viability, ATP luminescence (CellTiter-Glo), 48-72 h | Potency, µM (highest dose often 115 µM), without a hit: at the top dose activity change, negative = cytotoxicity, actives largely listed as inhibitors | 94,000 compounds, 6.6% hits | AID 1345083; further: on the % scale 0 is the no-effect control and ±100 the full control effect; nearly all actives have a fitted effect of over 60% in size
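Viability of HEK 293 cells, plated at 250 cells/well, was judged by cellular ATP after compound treatment for 48 or 72 hr. Luminescence was imaged 10 min after CellTiter-Glo addition at room temperature.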
FLuc inh-1: inhibitors of firefly (Photinus pyralis) luciferase; P08659; Potency, µM (series often up to 115 µM), most hits filed as inhibitors; purified P. pyralis luciferase, luminescence, biochemical; 76,000 compounds, 2.5% hits; further: on the % scale 0 is the no-effect control and ±100 the full control effect; nearly all actives have a fitted effect of over 65% in size
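Luminescence read by CCD imager after adding enzyme (10nM final) to wells holding compound, titrated in qHTS. Substrates 10uM each D-luciferin and ATP; buffer 50mM Tris acetate pH 7.5, 10mM Mg acetate, Tween-20, BSA.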
FLuc SDR no ATP: binders stabilizing firefly luciferase, without ATP. Potency, µM (series often up to 32.7 µM), for the others: top-dose activation (signal gain), actives largely listed as activators. AID 1963318. 1,300 compounds, 7.8% hits. shares compounds with FLuc inh-1. Purified FLuc-C-HiBiT, Nano-Glo HiBiT luminescence, no ATP; further: nearly all actives have a fitted effect of over 55% in size
FLuc SDR ATP: binders stabilizing firefly luciferase, plus ATP | shares compounds with FLuc inh-1 | purified FLuc-C-HiBiT + ATP, HiBiT complementation luminescence | Potency, µM (highest dose often 32.7 µM), without a hit: top-dose activation (gain of signal), most hits filed as activators | 1,300 compounds, 8.7% hits;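 further: signal reports ligand binding via conformational change of the enzyme rather than luciferase catalysis; % of control where 0% means no effect; nearly all actives have a fitted effect of over 55% in size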
FLuc inh-2: inhibitors of firefly luciferase enzymatic activity | shares compounds with FLuc inh-1 | purified FLuc-C-HiBiT enzyme, luciferin luminescence | Potency, µM (series often up to 32.7 µM), without a hit: at the highest dose activity change, negative = inhibition, usual class: inhibitors | 1,300 compounds, 42% hits; further: on the % scale 0 is the no-effect control and ±100 the full control effect; nearly all actives have a fitted effect of over 70% in size
Starred values were filed as active, the others as inactive; [ ] = dose if it differs, or a comment. Unless noted, the call rests on the fitted dose curve; in most records, active means well fitted curve in the direction sought with a large enough effect; inconclusive means small, poorly fitted or top-dose-only effect, or another doubt; inactive means no such curve, though single readings can be large; an effect the other way counts as inactive or inconclusive. Potency means the concentration at half of the fitted maximal effect.

For Cc1ccc(CSc2nc3cccnc3n2Cc2ccc(C(=O)NCc3ccco3)cc2)cc1 the results were FLuc SDR no ATP 3.9µM*, FLuc SDR ATP inconclusive and FLuc inh-2 0.62µM*.
`COc1ccc(-c2nnc(SC(C)C(=O)O)o2)cc1` (stereo not given) gave FLuc SDR no ATP inconclusive, FLuc SDR ATP inconclusive and FLuc inh-2 inconclusive.
`Cc1cccc(NC(=O)N2CC(Oc3ccccc3-c3nc(-c4ccccc4)no3)C2)c1` gave hNpr1 antagonist 2%, 3T3 cytotox -13%, HEK293 tox -3% and FLuc inh-1 inactive.
`COc1cccc(CNC(=O)c2ccc3nnc(-c4ccc(C(F)(F)F)cc4)n3c2)c1` gave 3T3 cytotox -17% and HEK293 tox -2%.
For O=C(Nc1cnc2c(c1)CCC2)c1cccc(F)c1 the results were 3T3 cytotox inconclusive and HEK293 tox -29%.
COc1ccc(-c2ccnc3nc(C4CCCO4)nn23)c(F)c1 (stereo not given) was read as hNpr1 antagonist 2%, 3T3 cytotox inactive, HEK293 tox 4% and FLuc inh-1 inactive.
`O=C(NC1CCCN(Cc2ccc(-c3cncnc3)cc2)C1)c1ccncc1` (stereo not given) gave 3T3 cytotox -22% and HEK293 tox inconclusive.
For O[C@]12CCNC[C@H]1CN(Cc1cccc(-c3ccccc3)c1)CC2 the results were hNpr1 antagonist -4%, 3T3 cytotox inconclusive, HEK293 tox inconclusive and FLuc inh-1 inactive.
Screening Cc1ccc(Cn2cc(-c3ccncc3)cc2C(=O)O)cc1 returned hNpr1 antagonist 1%, 3T3 cytotox inconclusive, HEK293 tox -27%, FLuc inh-1 inactive, FLuc SDR no ATP 14%, FLuc SDR ATP 11% and FLuc inh-2 -8%.
For Cc1ccc(C2Cn3nnc(C(=O)N4CCC(C(=O)NC5CC5)CC4)c3CO2)cc1 (stereo not given) the results were hNpr1 antagonist -3%, 3T3 cytotox -17%, HEK293 tox -5%, FLuc inh-1 10µM*, FLuc SDR no ATP 12%, FLuc SDR ATP inconclusive and FLuc inh-2 inconclusive.
`COCCN1Cc2ccc(NCc3ccccc3)nc2C(C)(C(=O)Nc2cccnc2)C1` (stereo not given) gave hNpr1 antagonist 5%[70.6 µM], 3T3 cytotox inconclusive, HEK293 tox inconclusive and FLuc inh-1 inactive.
Screening COCCN1CCNc2cc(Nc3cccc(OC)c3)ncc2C1 returned hNpr1 antagonist 5%[70.6 µM], 3T3 cytotox inconclusive, HEK293 tox inconclusive, FLuc inh-1 7.1µM*, FLuc SDR no ATP 20%[49.3 µM], FLuc SDR ATP 14%[49.3 µM] and FLuc inh-2 inconclusive.
For Cc1cccc(-c2nnc(SCCC(=O)O)o2)c1 the results were FLuc SDR no ATP 17%, FLuc SDR ATP inconclusive and FLuc inh-2 5µM*.
Screening COc1ccc(NC(=O)Cn2c(SCc3ccc(C)cc3)nc3cccnc32)cc1OC returned FLuc SDR no ATP 1.4µM*, FLuc SDR ATP inconclusive and FLuc inh-2 0.7µM*.
Screening c1cc(-c2nc(-c3ccc(OC4CNC4)cc3)no2)ccn1 returned hNpr1 antagonist -3%, 3T3 cytotox inconclusive, HEK293 tox inconclusive and FLuc inh-1 inconclusive.
`COc1ccccc1NC(=O)Cn1c(-c2cccc(Cl)c2)nc(C)c(CCO)c1=O` gave hNpr1 antagonist -3%, 3T3 cytotox -25%, HEK293 tox inconclusive and FLuc inh-1 inactive.
Screening CN1c2cc(C(=O)Nc3cc(F)ccc3F)ccc2C(=O)N2CCCCCC21 (stereo not given) returned hNpr1 antagonist -6%, 3T3 cytotox inconclusive, HEK293 tox inconclusive, FLuc inh-1 11µM*, FLuc SDR no ATP 12%, FLuc SDR ATP inconclusive and FLuc inh-2 inconclusive.
Screening Cc1cccc(OCCn2nnc3sc4c(c3c2=O)CCCC4)c1 returned FLuc SDR no ATP 7%, FLuc SDR ATP 5% and FLuc inh-2 inconclusive.
COc1ccc(-c2cc(N3CCCC(NC(=O)c4c[nH]c5ccccc45)C3)n[nH]2)cc1 (stereo not given) was read as hNpr1 antagonist -20%, 3T3 cytotox inconclusive, HEK293 tox inconclusive, FLuc inh-1 10µM*, FLuc SDR no ATP 17%, FLuc SDR ATP 10% and FLuc inh-2 inconclusive.
CC1=C[C@@H](CNC(=O)c2ccncc2)[C@H](C(C)C)C[C@H]1CC(=O)N1CCOCC1 was read as hNpr1 antagonist inconclusive, 3T3 cytotox -2%[138 µM], HEK293 tox -11%[172 µM], FLuc inh-1 13µM*, FLuc SDR no ATP 10%[49.3 µM], FLuc SDR ATP 14%[49.3 µM] and FLuc inh-2 -13%[49.3 µM].
c1ccc(Nc2cc3c(cn2)NCCN(Cc2ccccn2)C3)cc1 was read as hNpr1 antagonist 2%[70.6 µM], 3T3 cytotox -18%[138 µM], HEK293 tox inconclusive and FLuc inh-1 inactive.
COCc1ncc(C)n1CCNC(=O)c1cc(-c2ccc(C)c(C)c2)n[nH]1 was read as hNpr1 antagonist inconclusive, 3T3 cytotox -18%, HEK293 tox inconclusive and FLuc inh-1 inconclusive.
COc1cccc(NC(=O)CCc2nc(-c3ccc(C(C)(C)C)cc3)no2)c1 was read as FLuc SDR no ATP 20%, FLuc SDR ATP 16% and FLuc inh-2 7µM*.
`COc1ccc(NC(=O)N2CCc3c(C(=O)Nc4ccc5c(c4)OCO5)cccc32)cc1` gave hNpr1 antagonist 13µM*, 3T3 cytotox -21%, HEK293 tox inconclusive, FLuc inh-1 2.8µM*, FLuc SDR no ATP 15%, FLuc SDR ATP 1.2µM* and FLuc inh-2 0.88µM*.
`COC(=O)c1ccc2c(c1)/C(=C/c1cc(Br)c(O)c(Br)c1)C(=O)N2` gave FLuc SDR no ATP 5%, FLuc SDR ATP 2% and FLuc inh-2 9.9µM*.
COc1ccccc1CC(=O)N1CCCc2ncc(C(=O)Nc3ccccc3C)cc21 was read as hNpr1 antagonist -3%[70.6 µM], 3T3 cytotox -29%[138 µM], HEK293 tox inconclusive and FLuc inh-1 inactive.
Screening CN1CCN(C(=O)C2CN(c3ccnc4ccnn34)C2)CC1 returned 3T3 cytotox -27% and HEK293 tox -6%.
`O=C(c1ccccc1F)N1CCC(C(=O)N2CCC(c3nc4ncccc4[nH]3)CC2)CC1` gave 3T3 cytotox -11% and HEK293 tox -1%.
Cn1c(C(=O)Nc2ccc3c(c2)OCO3)cc2c1CCN(Cc1cccc(F)c1)C2 was read as hNpr1 antagonist -1%, 3T3 cytotox inconclusive, HEK293 tox inconclusive, FLuc inh-1 10µM*, FLuc SDR no ATP 13%, FLuc SDR ATP 12% and FLuc inh-2 -19%.
COc1ccc(C(=O)N2CC(Oc3ccc(-c4nc(-c5ccccc5)no4)cc3)C2)cc1 was read as hNpr1 antagonist 1%, 3T3 cytotox 5%, HEK293 tox 5% and FLuc inh-1 inactive.

Screening data deposited in PubChem BioAssay by National Center for Advancing Translational Sciences (NCATS).
